These results are taken from PubChem BioAssay (NCI).

Among the test systems are SR leukemia; RPMI-8226 leukemia; OVCAR-8 ovarian; OVCAR-5 ovarian; OVCAR-4 ovarian; SK-OV-3 ovarian; IGROV1 ovarian; OVCAR-3 ovarian; HS 578T breast; NCI/ADR-RES ovarian; T-47D breast; BT-549 breast; MDA-MB-435 melanoma; SW-620 colon; MCF7 breast; HCT-116 colon; HCC-2998 colon; KM12 colon; MDA-MB-468 breast.
What all share (experiment): NCI-60 one-dose screen, 48 h (100 = growth as untreated, 0 = no growth, -100 = all killed)
Details in all cases: 10 µM unless noted

Compounds without any hit were thinned out: in the full panel of roughly 83,000, 20% have a hit.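 Values shown are percent growth following 48 h exposure of cells in 96-well plates to a single concentration of compound; below 10 was considered active.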 Values without a mark were called inactive. Calls of active or inactive are those of the source.

Consider `COc1cc(C2CC(c3cc(OC)c(OC)c(OC)c3)=Nc3c(N)nc(N)nc3N2)ccc1Oc1nc(NCCO)nc(N2CCOCC2)n1` (configuration not stated), for which the growth in the test with SR leukemia is 93.1%; in the test on RPMI-8226 leukemia, 95.5%; in the test with OVCAR-8 ovarian, 99.9%; in the test on OVCAR-5 ovarian, 106%; with OVCAR-4 ovarian it was 107%; in the test on SK-OV-3 ovarian it was 104%. The growth with IGROV1 ovarian was 104%; in the test on OVCAR-3 ovarian, 107%; with HS 578T breast it was 95%; in the test on NCI/ADR-RES ovarian, 97.6%; in the test with T-47D breast, 90.3%; in the test on BT-549 breast it was 116%. The growth with MDA-MB-435 melanoma was 100%; with SW-620 colon it was 103%; in the test on MCF7 breast, 87.4%; in the test with HCT-116 colon, 100%; in the test on HCC-2998 colon it was 115%; in the test with KM12 colon it was 99.9%. Further, in the test on MDA-MB-468 breast, the growth is 81.2%.
Consider `COc1cc(-c2nc3ccc(C)cc3[nH]2)ccc1OCc1nnc(-c2ccc(Br)cc2)o1`, for which the growth is -16% (active) in the test on SR leukemia; -12.9% (active) in the test with RPMI-8226 leukemia; 28.4% with OVCAR-8 ovarian; 92.1% in the test on OVCAR-5 ovarian; 10.6% in the test on OVCAR-4 ovarian; 59.3% in the test with SK-OV-3 ovarian. The growth in the test on IGROV1 ovarian was 64.2%; with OVCAR-3 ovarian, 39.1%; with HS 578T breast, -4.08% (active); in the test on NCI/ADR-RES ovarian it was 71.4%; in the test on T-47D breast, -14.6% (active); with BT-549 breast, 23.8%. Further, the growth in the test on MDA-MB-435 melanoma is 46.1%; in the test on SW-620 colon, 35.5%; in the test on MCF7 breast, 12.8%; in the test with HCT-116 colon, 11.5%; in the test on HCC-2998 colon, 58.7%; in the test on KM12 colon it was 37.7%. Further, the growth in the test with MDA-MB-468 breast was -34.3% (active).
For the compound `CC(=O)OC[C@@]1(C)C2CC[C@]3(C)C(CC=C4C5CC(C)(C)CC[C@]5(C(=O)Nc5ccc(Br)cc5)CC[C@]43C)[C@@]2(C)C[C@@H](OC(C)=O)[C@@H]1OC(C)=O` (some centres not stated), the growth was 32% in the test on SR leukemia; 14.5% in the test with RPMI-8226 leukemia; 35.9% in the test on OVCAR-8 ovarian; 92.8% in the test with OVCAR-5 ovarian; 42% in the test with OVCAR-4 ovarian; 44% in the test on SK-OV-3 ovarian. Moreover, the growth in the test on IGROV1 ovarian is 57.3%; in the test with OVCAR-3 ovarian it was 45%; in the test with HS 578T breast, 80.5%; with NCI/ADR-RES ovarian it was 42.5%; in the test with T-47D breast, 16.5%; in the test with BT-549 breast it was 43.7%. The growth is 47.8% with MDA-MB-435 melanoma; 39.9% in the test with SW-620 colon; 28.2% in the test with MCF7 breast; 24.6% in the test on HCT-116 colon; 38% with HCC-2998 colon; 46.4% in the test with KM12 colon. The growth in the test on MDA-MB-468 breast was 4.65% (active).
Regarding `C#CCOc1ccc(/C=N/Nc2nc(-c3ccc(Cl)cc3)cs2)cc1OC`, the growth in the test on SR leukemia was 22.2%; in the test with RPMI-8226 leukemia, 38.5%; with OVCAR-8 ovarian it was 51.7%; in the test with OVCAR-5 ovarian it was 86.9%; with OVCAR-4 ovarian it was 54.2%; with SK-OV-3 ovarian, 88.2%. In addition, the growth is 88.1% in the test on IGROV1 ovarian; 69.1% in the test with OVCAR-3 ovarian; 81.1% with HS 578T breast; 46% in the test with NCI/ADR-RES ovarian; 18.5% in the test with T-47D breast; 36% in the test with BT-549 breast. Moreover, the growth in the test with MDA-MB-435 melanoma was 44.1%; with SW-620 colon, 82.2%; in the test on MCF7 breast it was 21.8%; in the test on HCT-116 colon, 48.1%; in the test on HCC-2998 colon, 90.3%; in the test on KM12 colon it was 61.8%. Also, the growth in the test with MDA-MB-468 breast is 42.1%.
On to `COc1ccc2[nH]c(O)c(N=NC(=O)COc3ccc(NC(=O)Nc4ccccc4)cc3)c2c1`, for which the growth is 52.8% in the test on SR leukemia; 80% with RPMI-8226 leukemia; 9.54% (active) in the test with OVCAR-8 ovarian; 72.3% in the test on OVCAR-5 ovarian; 19.7% in the test with OVCAR-4 ovarian; 42.3% in the test with SK-OV-3 ovarian. The growth is 60.7% with IGROV1 ovarian; 65.5% with OVCAR-3 ovarian; 14% with HS 578T breast; 110% with NCI/ADR-RES ovarian; 27.1% in the test on T-47D breast; -36.4% (active) in the test on BT-549 breast. Moreover, the growth is 56.9% with MDA-MB-435 melanoma; 38.4% in the test on SW-620 colon; 23.7% in the test with MCF7 breast; 29.3% with HCT-116 colon; 34.9% in the test with HCC-2998 colon; -46.2% (active) in the test on KM12 colon. Further, the growth in the test on MDA-MB-468 breast is 13%.
`CN(C)CCn1c2ccccc2c2nc3ccc([N+](=O)[O-])cc3nc21`: the growth is 13% with SR leukemia; 20.3% in the test with RPMI-8226 leukemia; -15.6% (active) with OVCAR-8 ovarian; -0.168% (active) in the test with OVCAR-5 ovarian; 16.6% in the test on OVCAR-4 ovarian; 8.18% (active) in the test with SK-OV-3 ovarian. Further, the growth with IGROV1 ovarian is 4.78% (active); in the test with OVCAR-3 ovarian, 7.62% (active); in the test on HS 578T breast, 10.1%; with NCI/ADR-RES ovarian, 8.38% (active); with T-47D breast it was 14.3%; in the test with BT-549 breast it was 12.5%. Further, the growth with MDA-MB-435 melanoma is 22.3%; in the test on SW-620 colon it was 12.2%; with MCF7 breast, 12.4%; with HCT-116 colon, 0.47% (active); in the test with HCC-2998 colon it was 2.82% (active); in the test on KM12 colon, 1.62% (active). In addition, the growth in the test with MDA-MB-468 breast is -25.5% (active).
Consider `CC(=O)Nc1ccc(C(=O)NC(=S)Nc2ccc(S(N)(=O)=O)cc2)cc1`, for which the growth in the test with SR leukemia was 105%; in the test on RPMI-8226 leukemia it was 105%; in the test on OVCAR-8 ovarian it was 94.6%; in the test on OVCAR-5 ovarian it was 96.5%; in the test with OVCAR-4 ovarian it was 84.9%; in the test with SK-OV-3 ovarian it was 101%. Moreover, the growth in the test with IGROV1 ovarian was 92.3%; in the test with OVCAR-3 ovarian, 97.7%; with HS 578T breast it was 94.5%; in the test on NCI/ADR-RES ovarian, 95.9%; in the test on T-47D breast, 73.8%; with BT-549 breast, 94.4%. In addition, the growth with MDA-MB-435 melanoma is 97.5%; with SW-620 colon, 98%; in the test on MCF7 breast it was 93%; in the test with HCT-116 colon, 99.4%; with HCC-2998 colon it was 97.2%; in the test on KM12 colon it was 97.5%. The growth in the test on MDA-MB-468 breast was 80.2%.
As for `COc1cc2nc(SCc3ccccc3)n(-c3ccc(Cl)cc3)c(=O)c2cc1OC`, the growth was 5.33% (active) with SR leukemia; 34% in the test on RPMI-8226 leukemia; -19.9% (active) with OVCAR-8 ovarian; 34.3% in the test with OVCAR-5 ovarian; -55.6% (active) in the test on OVCAR-4 ovarian; -19.1% (active) in the test on SK-OV-3 ovarian. Further, the growth with IGROV1 ovarian is 4.02% (active); in the test with OVCAR-3 ovarian it was -42.6% (active); with HS 578T breast, -9.89% (active); in the test with NCI/ADR-RES ovarian, -30.4% (active); in the test on T-47D breast it was 45%; with BT-549 breast, 0.336% (active). Further, the growth in the test with MDA-MB-435 melanoma is 30.3%; in the test with SW-620 colon, 9.44% (active); with MCF7 breast, 14.7%; in the test on HCT-116 colon, -41% (active); in the test on HCC-2998 colon, 20.3%; in the test on KM12 colon, 40.5%. For the same compound, the growth in the test with MDA-MB-468 breast was -10.9% (active).
